Bioassay records (PubChem BioAssay)
INS promoter inh: TRM-6 insulin promoter activity inhibition; inhibition, % at 2 µM; TRM-6 cells (human fetal islet line), insulin promoter-eGFP reporter, imaging; reporter expression induced with tamoxifen; actives 0.9% (n = 130,000);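 active = inhibition above the mean plus 3 SD, with well images judged a real hit on visual review, cut at about 60% in these data, passing the limit was not always enough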
Hsp70 activator: transcriptional activators of Hsp70 | actives 0.04% (n = 200,000) | activation, % at 10 µM | AID 1203 | HeLa Hsp70 promoter luciferase reporter, luminescence; scaled: vehicle 0, proteasome-inhibitor control 100%;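 active = activation above the mean across all tested compounds plus 3 SD, cutoff set per campaign, cut at about 5.5% in these data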;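 note: 100% = MG132 at 30 µM as the positive control and 0% = DMSO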
S1P3 antag: blocks the human S1P3 receptor; AID 485; Q99500; CHO S1P3 NFAT-BLA reporter, FRET fluorescence, antagonist mode; actives 0.27% (n = 170,000); inhibition, % at 4.98 µM;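 active = inhibition above the plate cutoff, the mean inhibition of test wells on that plate plus 3 SD, cut at about 28% in these data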;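 note: cells challenged with S1P at its EC80 of 0.8 µM; blue over green emission ratio from cleaved BLA substrate after 4 h stimulation; 0% = S1P-stimulated wells and 100% = unstimulated DMSO-only wells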
Target sequence (Q99500 whole entry, looked up): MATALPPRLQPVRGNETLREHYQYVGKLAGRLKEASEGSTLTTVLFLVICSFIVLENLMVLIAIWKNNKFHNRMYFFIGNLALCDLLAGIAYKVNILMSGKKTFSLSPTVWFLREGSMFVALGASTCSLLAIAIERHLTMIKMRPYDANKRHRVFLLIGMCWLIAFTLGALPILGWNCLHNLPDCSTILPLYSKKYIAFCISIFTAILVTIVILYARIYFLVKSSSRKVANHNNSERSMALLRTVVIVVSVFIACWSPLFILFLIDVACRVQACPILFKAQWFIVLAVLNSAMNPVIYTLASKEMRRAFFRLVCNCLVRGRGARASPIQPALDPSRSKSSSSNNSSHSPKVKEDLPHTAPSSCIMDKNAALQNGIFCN
S1P4 antag: human S1P4 receptor antagonism. S1P4-expressing cells, antagonist mode, reporter read-out. inhibition, % at 4.98 µM. actives 0.26% (n = 220,000). AID 1510; in the data active = inhibition above about 29%;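 note: 0% = wells stimulated with agonist and 100% = vehicle wells without agonist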
S1P4 ag: human S1P4 receptor agonism | actives 0.35% (n = 220,000) | S1P4-expressing cell line, agonist reporter assay | activation, % at 4.98 µM | O95977; in the data active = activation above about 11%;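 note: 0% = DMSO vehicle and 100% = reference agonist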
Insulin prom up: MIN6 insulin promoter up-regulation | actives 0.3% (n = 190,000) | z-score at 5 µM | MIN6 insulin promoter-GFP reporter, high-content imaging; active compounds read high;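 active = z-score above 3 at 5 µM with at least 500 cells counted in the well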
An asterisk follows results filed as active; i = inactive; nt = no result shown. The list is not random: actives were taken first. Their share in the collection is about 1.5%.

SMILES	INS promoter inh	Hsp70 activator	S1P3 antag	S1P4 antag	S1P4 ag	Insulin prom up
CCCNC(=O)c1nnsc1S(=O)c1ccc(Cl)cc1 (stereo not given)	i	0	-4	77*	-1	-0.69
C=C(C)CSc1nc2ncccc2[nH]1	71*	0	-37	9	-1	-0.44
CCOc1ccccc1NC(=O)c1ccc(Cl)c(NC(=O)CC(c2ccccc2)c2ccccc2)c1	-58	0	nt	-21	-3	-0.4
CCCn1c(NC(=O)c2cccc(S(=O)(=O)N3CCCC3)c2)nc2ccccc21	-100	0	18	-7	-2	-4.8
CCCNC(=O)CSc1nc2ccc(OCC)cc2s1	-50	0	-7	-20	2	0.2
Nc1c(C(=O)NC2CCCC2)sc2nc(-c3cccs3)ccc12	-53	0	34	-33	-4	3.9*
O=C1CCC/C(=N\NC(=O)COc2ccc(Cl)cc2)C1	nt	0	-12	-4	0	-0.06
O=C(Cn1nc(-c2ccccc2)c2ccccc2c1=O)Nc1ccccn1	22	0	16	-13	0	0.44
Cc1ccc(S(=O)(=O)Oc2ccccc2/C=N/NC(N)=S)cc1	-103	0	nt	8	-2	-1.5
Cc1cc(C)nc(SCSc2nc(C)cc(C)n2)n1	nt	0	-33	-8	1	4.5*
CC1(C)CC(NC(=O)CC2CCCCC2)CC(C)(C)N1	82*	0	-14	14	1	nt
Cc1sc2ncnc(SCC(=O)NC(C)C(C)C)c2c1C (stereo not given)	nt	0	5	-8	-1	0.08
c1ccc(Cc2ccc(OCCCNC3CCCC3)cc2)cc1	nt	0	-20	7	1	-0.34
Cc1cc(C)c(C(=O)O)c(CC(C)(C)C(=O)O)c1	nt	nt	-11	-11	1	3.1*
COCCCN1C(=O)/C(=C/c2ccc(CNS(=O)(=O)c3ccccc3)o2)C(C(=O)OC)=C1C	nt	0	5	-21	-2	-0.65
Cc1ccc(-n2c(C)nc3oc4ccccc4c(=O)c3c2=O)cc1	9	0	-11	-12	-1	3.9*
COc1ccc(C(CC(=O)NCc2ccccc2)Sc2n[nH]c(-c3ccc(Cl)cc3)n2)cc1 (stereo not given)	-15	0	-6	-10	0	0.2
Cc1nc(-c2ccc(NS(C)(=O)=O)cc2)cs1	73*	0	-9	-5	-2	nt
CCn1c(CNC(=O)Cc2ccc(OC)cc2)nnc1SCC(=O)Nc1nccs1	-34	0	60*	-24	2	0.81
CCS(=O)(=O)CCSc1nc(C)cc(C)n1	nt	0	-34	-6	0	0.44
c1ccc2c(N3CCCCC3)nc(N3CCOCC3)nc2c1	-92	0	11	-3	1	-0.67
FC(F)(F)c1cc(-c2ccccc2)nc2nc(N3CCOCC3)sc12	-25	0	-2	-1	0	nt
O=C(CSc1nc(C2CC2)nc2ccccc12)NCc1ccc2c(c1)OCO2	31	0	nt	-3	1	0.62
Cc1cccc2sc(NC(=O)C3CCCN(S(=O)(=O)c4cccc5nonc45)C3)nc12 (stereo not given)	-9	0	nt	-14	-3	6.6*
CCc1cc2c(CN3CCN(CCO)CC3)cc(=O)oc2cc1O	-300	-1	14	-4	6	3.6*
SMILES	INS promoter inh	Hsp70 activator	S1P3 antag	S1P4 antag	S1P4 ag	Insulin prom up
CCOC(=O)c1c(C)nc2c(c1-c1cc(OC)ccc1OC)C(=O)CC(C)(C)C2	nt	nt	13	-4	1	-0.2
Cc1cccc2c1NC(=O)/C2=C\C(=O)c1cccs1	67*	0	nt	24	1	nt
O=C(N/N=C/c1ccc([N+](=O)[O-])cc1)c1cc2ccccc2o1	nt	nt	-8	-25	1	0.26
Cc1nn(-c2c(Cl)cc(Cl)cc2Cl)c(=O)c2ccccc12	16	0	nt	8	-1	3.4*
CN(C)c1ccc(C(=O)Nc2nc3c(s2)CCCC3)cc1	nt	0	90*	2	0	1.7
COc1cccc(/C=N/n2c(N)nc3ccccc32)c1OC	20	1	nt	-17	2	1.3
CCc1nc(Nc2ccc3c(c2)OCCO3)c2oc3ccccc3c2n1	86*	0	nt	-70	-2	-2
CC1=CC(=C(C#N)c2nc3ccccc3s2)C=C(C)N1Cc1ccco1	21	0	56*	-10	2	-1.3
Nc1nc(SCC(=O)N2CCc3ccccc3C2)[nH]c(=O)c1-c1ccccc1	75*	0	-19	19	0	-0.38
CC(=O)N1CCN(C(=O)c2cc(C)nc3ccccc23)CC1	71*	0	-5	-17	0	-0.05
O=C(Nc1ccsc1C(=O)NC1CC1)c1ccccc1	85*	0	nt	8	1	0.07
COc1ccc(OCC(=O)NC(=S)Nc2ccccc2F)cc1	38	0	-14	-7	1	0.91
CCCc1cc(-c2n[nH]c(=S)n2C(C)c2ccccc2)cs1 (stereo not given)	30	0	nt	-7	2	-0.82
Cc1cc(NC(=O)c2ccc(Cl)cc2)c(C(C)C)cc1O	-14	0	nt	47*	-1	0.49
COc1ccc(C2C=C(c3ccccc3)Nc3nnnn32)cc1 (stereo not given)	nt	0	-36	0	2	-1.3
CCc1nc(NCCO)c(C#N)c2c1CSC(C)(C)C2	nt	nt	-28	6	0	0.3
O=[N+]([O-])c1cc(S(=O)(=O)N2CCCCCC2)ccc1Cl	nt	0	-20	86*	-5	0.3
CCOc1cc(-n2ncc(C#N)c2N)nc(SC)n1	-29	1	nt	-7	2	-0.32
O=C(Cn1cnc2cc([N+](=O)[O-])ccc2c1=O)Nc1ccc(N2CCOCC2)cc1	nt	nt	1	-8	0	-0.19
N#Cc1ccc(C2=NC(C(F)(F)F)(C(F)(F)F)c3c(n(Cc4ccco4)c(=O)[nH]c3=O)N2)cc1	-3	0	nt	12	-1	-0.36
CCOc1cc(N2CCOCC2)c(OCC)cc1NC(=S)NCCCOC	15	0	-22	-6	1	-0.77
Cc1nc2c([N+](=O)[O-])c(C)c(C)cc2[nH]1	57	0	-13	10	1	-0.12
CCC(=O)Nc1ccc2c(c1)nc1n2CCSC1	nt	1	20	-1	0	-0.06
O=C(CSc1nnc2ccccn12)NCc1ccco1	71*	0	13	-7	2	-0.13
CCOC(=O)c1ccccc1NC(=O)Cn1c(-c2nonc2N)nc2ccccc21	-204	0	56*	-11	0	nt
CCCC(=O)Nc1nnc(COC)s1	89*	0	-4	-12	0	0.35
